# In PubChem BioAssay AID2732 (Emory University Molecular Libraries Screening Center, 2010):
# Screen size: about 220,000 compounds; about 8,200 (3.7%) were called active.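 Rule for the calls: active = compounds that reduced the stress-induced luciferase reporter signal by more than about 70% of percent inhibition (limit read from the data); inactive = the rest.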 The entries come from a sample that favours actives as a whole.
# Test: inhibitors of CHOP promoter induction, primary screen, cell-based, unfolded protein response, luciferase reporter (AID 2732);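 note: 0% = tunicamycin plus vehicle and 100% = wells without tunicamycin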
# Details: CHO-K1 CHOP-promoter luciferase, tunicamycin-induced, 15-18 h; at 10 µM; active compounds read high
row,SMILES,inhibition
1,Cc1nn(Cc2ccc(Cl)cc2)c(Cl)c1/C=N/NC(=O)CNc1ccccc1F,96.1% (active)
2,COc1ccc(C2/C=C\CN(S(=O)(=O)c3cccs3)CC(=O)N2Cc2ccc(F)cc2)cc1 (centres undefined),4.62% (inactive)
3,FC(F)(F)c1nnc2ccc(N3CCN(c4ccccc4)CC3)nn12,49.9% (inactive)
4,Cc1c(-c2ccccc2)n[nH]c1C(=O)N=Nc1c(O)[nH]c2ccccc12,106% (active)
5,CCCc1ccc(C(=O)[C@@H]2[C@@H](C(C)=O)N3c4ccc(F)cc4C=C[C@@H]3[C@@]23C(=O)Nc2ccccc23)cc1,72.2% (active)
6,Cc1cccc(-n2c(C)cc(/C=N\NC(=O)c3cccs3)c2C)c1,13.8% (inactive)
7,Cc1nc(COc2cccc(Cl)c2)sc1C(=O)/C=C/N(C)C,-1.3% (inactive)
8,C=CCN(CC=C)S(=O)(=O)c1ccc(C(=O)Nc2nc3c(s2)CCc2ccccc2-3)cc1,71% (active)
9,O=C(CN1CCN(c2nc(-c3ccccc3)cs2)CC1)NCc1ccc2c(c1)OCO2,63.6% (inactive)
10,O=C(/C=C/c1ccccc1)N/C(=C/c1ccccc1)C(=O)Nc1ccccc1O,-0.94% (inactive)
11,COc1ccc(NC(=O)C2=C(C)NC(=O)NC2c2ccccc2[N+](=O)[O-])cc1 (centres undefined),-5.78% (inactive)
12,COC(=O)c1cc(S(=O)(=O)N2CCC(C(N)=O)CC2)oc1C,4.8% (inactive)
13,O=C(O)CCC(=O)Nc1nc2ccc([N+](=O)[O-])cc2s1,-7.8% (inactive)
14,CCC(C)Sc1nc(C)nc2c1c(=O)n(C)c(=O)n2C (centres undefined),82.4% (active)
15,CC(CO)(CO)NC(=O)c1ccc(=O)[nH]n1,0.5% (inactive)
16,CCCCCCCN=C(C)c1ccccc1O,-7.28% (inactive)
17,Cc1nnsc1C(=O)NCc1c(F)cccc1Cl,15.1% (inactive)
18,COc1ccc(NS(=O)(=O)c2ccc(N3CCOCC3)c(NC(=O)c3ccccc3Br)c2)cc1,-3.53% (inactive)
19,Cc1ccc(NNC(=O)C2CCC2)cc1C,6.66% (inactive)
20,O=C1c2cccc3cc(Br)cc(c23)C(=O)N1Nc1ccccc1,63.7% (inactive)
21,Cc1nc(Cl)c(C#N)c2c1CCCC2,18.3% (inactive)
22,CC1(C)CC(N2CCN(C(c3ccccc3)c3ccccc3)CC2)=CC(=[N+]2CCCCC2)C1,65.3% (inactive)

row,SMILES,inhibition
1,O=C(C1=C(O)C(=O)N(CCOCCO)C1c1ccccn1)c1cccs1 (centres undefined),8.68% (inactive)
2,O=C(CCCN1C(=O)/C(=C\c2ccccc2)SC1=S)Nc1ccccc1O,27% (inactive)
3,Cn1cnc([N+](=O)[O-])c1Sc1n[nH]c(N)n1,-10.3% (inactive)
4,COc1cc(/C=C2/C(=O)ON=C2C)ccc1OCc1cccc(F)c1,104% (active)
5,O=C(Nc1sc2c(c1-c1nc3ccccc3[nH]1)CCCC2)C1CC1,80.4% (active)
6,CCOC(=O)CSc1ccccn1,-0.03% (inactive)
7,Cc1cccc(N(CC(=O)N=Nc2c(O)[nH]c3ccccc23)S(C)(=O)=O)c1C,27% (inactive)
8,C=C(C)COc1ccc(-c2nc(N)ncc2-c2ccccc2OC)c(O)c1,7.39% (inactive)
9,COC(=O)c1cc(C)sc1NC(=O)CC1Nc2ccccc2NC1=O (centres undefined),51.1% (inactive)
10,CSc1sc(C(=O)NC(=O)NCc2cccnc2)c(C)c1-c1ccon1,28.4% (inactive)
11,CCc1cc(C(=O)c2ccc(OC)cc2)c(NC(=O)CN2CCN(C)CC2)s1,9.91% (inactive)
12,NC(=O)COc1ccc(C23CC4CC(CC(C4)C2)C3)cc1,103% (active)
13,CCOc1ccc(S(=O)(=O)n2ccnc2)c2ccccc12,4.14% (inactive)
14,O=C(O)c1ccccc1OCc1ccccc1Cl,-5.39% (inactive)
15,O=C1C(Cc2ccc(O)cc2)NC(=S)N1Cc1ccccc1 (centres undefined),-7.09% (inactive)
16,Cc1noc(C)c1C(=O)OCC(=O)N1CCN(S(=O)(=O)c2ccc3ccccc3c2)CC1,4.18% (inactive)
17,CCCc1nc2c(c(=O)c3ccccc3n2C)c(=O)n1-c1cc(C)cc(C)c1,-14.6% (inactive)
18,CNc1ncnc2c1ncn2[C@@H]1O[C@H](CO)[C@H](O)C1O (some centres undefined),10.8% (inactive)
19,Cc1ccccc1NC(=O)c1ccc(COc2ccc3c(C)cc(=O)oc3c2)cc1,73.8% (active)
20,C=CCN1CC(C)/C(=N\O)CC1C (centres undefined),-23.6% (inactive)
21,Cc1cccc(NC(=O)c2ccc([N+](=O)[O-])o2)c1,-27% (inactive)
22,Cc1ccc2cc(/C=N/Nc3ccc(C(=O)O)cc3)c(Cl)nc2c1,-19% (inactive)

row,SMILES,inhibition
1,CCOC(=O)N1CCN(c2c(NCCN3CCN(c4ccccc4F)CC3)c(=O)c2=O)CC1,18.8% (inactive)
2,CC(=O)N1CCC(N(C(=O)Nc2ccc(Cl)cc2)C(C)C)CC1,15.3% (inactive)
3,CN1CCN(c2ccc(S(=O)(=O)N3CCOCC3)cc2NC(=O)CCc2ccccc2)CC1,-2.84% (inactive)
4,O=C(C[n+]1ccc2c(c1)nnn2-c1ccccc1)c1ccc(Cl)cc1,34.6% (inactive)
5,Cc1ccc(-c2c[n+](=O)c3c(n2[O-])CCC3)cc1,17.5% (inactive)
6,COc1ccc(CCNC(=O)C(=O)Nc2ccc3nc4n(c(=O)c3c2)CCCCC4)cc1OC,8.36% (inactive)
7,CC(=O)OCCOCn1cnn2c(=O)c(Br)c(C)nc12,7.79% (inactive)
8,c1ccc(-n2cccc2)c(N2CCCCC2)c1,-6% (inactive)
9,CC(C)(C)c1ccc(Oc2ccc(N)cc2)cc1,107% (active)
10,CCOC(=O)c1sc2nc(CSc3ccccc3)[nH]c(=O)c2c1C,63.4% (inactive)
11,CCCCNC(=O)OCCSCCS(=O)(=O)c1ccc(Cl)cc1,8.82% (inactive)
12,CCN(CC)CCNCC(=O)Nc1ccc(Oc2ccccc2)cc1,-16.4% (inactive)
13,CCOC(=O)c1c(N)sc2c1CCCC2=O,4.68% (inactive)
14,O=C(CN1CCN(S(=O)(=O)c2ccc(F)cc2)CC1)Nc1ccccc1F,14.5% (inactive)
15,Oc1ccc(/C=N/Nc2nc(-c3ccccc3F)nc3ccccc23)c(O)c1,57.6% (inactive)
16,Cc1nc(NCCN)c(C#N)c2c1COC(C)(C)C2,74.9% (active)
17,O=C1N=C(N2CCc3ccccc3C2)S/C1=C\c1ccc(O)cc1,-2.8% (inactive)
18,Cc1cccc(NC(=O)c2nnn(-c3cccc(C(F)(F)F)c3)c2N)c1,70.6% (active)
19,Cc1ccc(NC(=O)C(=O)NCc2ccc(/C=N/NC(=O)c3c(C)nc4cc(C)ccn34)o2)cc1,78.9% (active)
20,COc1ccc(NC(=S)NCCNC(C)=O)cc1,-5.59% (inactive)
